The values that follow come from PubChem BioAssay (NCI).

The panel holds about 83,000 compounds, 20% with a hit somewhere; the sample as a whole holds those more often.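 How to read the values: 0–100, growth inhibition (40 = 60% inhibited); 0, no net growth; -100 to 0, cell death (-40 = 40% of starting cells died; -100 = all dead).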 Values without a mark were called inactive. Calls of active or inactive are those of the source. How the source made its calls: active means growth percent below 10; inactive means the rest.

The experiment relates to MDA-MB-468 breast. The experiment is described as follows: NCI-60 one-dose screen, 48 h (100 = growth as untreated, 0 = no growth, -100 = all killed). The following applies: 10 µM unless noted.
With `N#C/C(=C\c1ccc(-c2ccc(F)cc2)o1)C(=O)Nc1ncc(Cc2ccc(Cl)cc2Cl)s1`, the growth is -54.9% (active).

Consider `Cc1ccc(-c2n[nH]c(=O)c3noc(-c4ccc(C)cc4)c23)cc1`, for which the growth is -8.93% (active).

In the case of `COc1ccc(-c2nc(Nc3ccc(F)cc3)nc(Nc3ccc4c(c3)nc(C)n4Cc3ccccc3)n2)cc1`, the growth was 28.4%.

In the case of `NC(N)=NS(=O)(=O)c1ccc(Nc2ccc3nnc(-c4ccncc4)n3n2)cc1`, the growth is 96.6%.

As to `CC[C@@H]1NC(=O)[C@H]([C@H](O)[C@H](C)C/C=C/c2ccc(CN3C(=O)C(C)=C(C)C3=O)cc2)N(C)C(=O)[C@H](C(C)C)N(C)C(=O)[C@H](CC(C)C)N(C)C(=O)[C@H](CC(C)C)N(C)C(=O)[C@@H](C)NC(=O)[C@H](C)NC(=O)[C@H](CC(C)C)N(C)C(=O)[C@H](C(C)C)NC(=O)[C@H](CC(C)C)N(C)C(=O)CN(C)C1=O`, the growth is 53.1%.

For the compound `Oc1ccc(Cl)cc1-c1cc(-c2ccc(Cl)cc2)n[nH]1`, the growth was 8.55% (active).

With `CCCCOC(=O)c1c(C)[nH]c(/C=C2\N=C(c3ccc[nH]3)C=C2OC)c1C`, the growth was -58.2% (active).

Take `CCOS(=O)(=O)c1c(C(C)C)cc(C(C)C)cc1C(C)C`: the growth was 102%.

With `CCN1C(=O)N(CC)C2Nn3c(s/c(=C4\C(=O)N(C)c5ccccc54)c3=O)=NC21` (configuration not stated), the growth was 12.2%.

Consider `COc1ccc2c(c1)C(CC(=O)NN)CCC2` (configuration not stated), for which the growth was 102%.

With `CCN(CC)CCn1nc2c3c(cccc3c1=O)-c1ccccc1-2`, the growth is 25.9%.

Consider `CCOC(=O)c1ccc(NC(=O)NC2=NCCS2)cc1`, for which the growth is 29.6%.

For `COC(=O)c1cc(O)c2c(c1C(=O)OC)C[C@H]1[C@@H]3CC=C4C[C@@H](O)CC[C@]4(C)[C@H]3CC[C@]21C`, the growth is 35.3%.

As for `Cc1nc2cc(NC(=O)CN3CCN(CCN4C(=O)c5cccc6cccc(c56)C4=O)CC3)ccc2s1`, the growth is 38.2%.

On to `COC(=O)CNC(=O)c1ccc(NC(=O)c2[nH]c(C)c(Cl)c2Cl)c(O[C@H]2CCNC2)c1`, for which the growth was 112%.

Take `CC12CCC3c4ccc(O)cc4CCC3C1CCC2=O` (configuration not stated): the growth is 96.4%.

For `COc1ccc2nccc(Cl)c2c1`, the growth was 100%.

For `O=C(OCC1CCCO1)c1ccc([N+](=O)[O-])cc1` (configuration not stated), the growth was 88.9%.

In the case of `O=[N+]([O-])c1ccc(Oc2cccc(C(F)(F)F)c2)c([N+](=O)[O-])c1`, the growth is -8.95% (active).

Take `Cc1cc2nc(C(Cl)Cl)nc(-c3cccs3)n2n1`: the growth was -52% (active).

Regarding `C#C[C@]1(O)CC[C@H]2[C@@H]3CC=C4c5sc(Nc6ccncc6)nc5CC[C@]4(C)[C@H]3CC[C@@]21C`, the growth is -26.2% (active).

For `COc1ccc(/C=C/c2nc3ccccc3nc2/C=C/c2ccc(OC)cc2)cc1`, the growth was 88.1%.

As to `C=C(C)[C@@H]1CC[C@]2(C(=O)N3CCN(CC)CC3)CC[C@]3(C)[C@H](CC[C@@H]4[C@@](C)(CCC(=O)N5CCN(CC)CC5)[C@H](C(=C)C)CC[C@]43C)[C@@H]12`, the growth is 43.4%.

For `OC(CCN1CCCC1)(c1ccccc1)C1CCCCC1` (configuration not stated), the growth is 92%.

As to `COc1ccc(/C=C2\C(=O)N(C(=O)c3csc(NC(C)=O)n3)N=C2C)cc1`, the growth was 112%.

For the compound `O=C(NC(=S)NNC(=S)NNc1ccccc1)c1ccccc1`, the growth was 83.7%.

In the case of `Cc1ccc(C(=O)c2oc3ccc4c(C)cc(=O)oc4c3c2C)cc1`, the growth was 16%.

For `CN1CCN(C2=Nc3ccccc3Oc3ccc(Cl)cc32)CC1`, the growth was 100%.

For `CC(C)(C)n1nnnc1C(Nc1nccs1)c1cc2cccc3ccc4cccc1c4c32` (configuration not stated), the growth was -35.2% (active).

In the case of `Oc1ccccc1O`, the growth was 91.1%.

With `O=C(O)/C=C/c1ccc2c(c1)CCC2`, the growth was 104%.

Take `CC(=O)C(/C=N/C(N)=O)=C(/C)O`: the growth is 109%.

On to `CCN(CC)c1ccc(C(=O)c2ccccc2)cc1`, for which the growth was 105%.

For the compound `CSc1nc(CC(C)C)c(C#N)c(=O)n1C`, the growth was -2.71% (active).

For the compound `O=C1/C(=C/C=C/c2ccco2)SC(=S)N1C1CCCCC1`, the growth is 43.4%.

Consider `COc1ccc(C(=O)COC(=O)[C@H](C[Se][Se]C[C@H](NC(=O)c2ccc(Br)cc2F)C(=O)OCC(=O)c2ccc(OC)cc2)NC(=O)c2ccc(Br)cc2F)cc1`, for which the growth is -51.3% (active).

For the compound `C#CCOc1ccc2ncnc(Nc3cccc(CNC(=O)C=C)c3)c2c1`, the growth was 89.2% [8.25 µM].
